Measured values as given in PubChem BioAssay (NCATS).
Results filed as inconclusive are left out. A call without a number means that no potency is given here. The source made the active and inactive calls. Calls follow the shape of the dose curve; as a rule, active = well fitted curve in the direction sought with a large enough effect; inconclusive = small, poorly fitted or top-dose-only effect, or another doubt; inactive = no such curve, though single readings can be large; an effect the other way counts as inactive or inconclusive.

How the values were obtained:
[1] = Quantitative High-Throughput drug screen in 47 multiple myeloma cell lines against the NCATS MIPE library collection: INA6_PLB cell viability assay (AID 1918965; also: nearly all actives have a fitted effect of over 55% in size; also: potency is read from the fitted curve at half-maximal effect)
Outline: (§1)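 qHTS of the MIPE 4.0 collection: 500 myeloma cells/well, 48 h drug exposure at 37C in 5% CO2, then CellTiter-Glo for 5 min at room temperature before luminescence reading.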

[2] = Quantitative High-Throughput drug screen in 47 multiple myeloma cell lines against the NCATS MIPE library collection: H1112_PLB cell viability assay (AID 1918967; also: nearly all actives have a fitted effect of over 30% in size; also: potency is read from the fitted curve at half-maximal effect)
Outline: (§2)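 Approved and investigational drugs from MIPE 4.0 were added by pin tool to 500 cells per well. After 48 hours at 37C, ATP-based CellTiter-Glo luminescence indicated remaining viability.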

[3] = Quantitative High-Throughput drug screen in 47 multiple myeloma cell lines against the NCATS MIPE library collection: KMS27_JCRB cell viability assay (AID 1918970); conditions: KMS27 myeloma cells, CellTiter-Glo ATP viability, 48 h; viability (% of DMSO): at 45.8 µM (top of the series); also: nearly all actives have a fitted effect of over 30% in size; also: potency is read from the fitted curve at half-maximal effect
Outline: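 Luminescent ATP read-out (CellTiter-Glo, 5 min at room temperature) after 48 h compound exposure of 500 KMS27_JCRB cells per well; DMSO wells define full viability and media-only wells zero.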

[4] = Quantitative High-Throughput drug screen in 47 multiple myeloma cell lines against the NCATS MIPE library collection: KMS12BM_JCRB cell viability assay (AID 1918971); also: nearly all actives have a fitted effect of over 35% in size; also: potency is read from the fitted curve at half-maximal effect
Outline: as §1

[5] = Quantitative High-Throughput drug screen in 47 multiple myeloma cell lines against the NCATS MIPE library collection: KMS12PE_JCRB cell viability assay (AID 1918972); also: nearly all actives have a fitted effect of over 30% in size; also: potency is read from the fitted curve at half-maximal effect
Outline: as §1

[6] = Quantitative High-Throughput drug screen in 47 multiple myeloma cell lines against the NCATS MIPE library collection: NCIH929_DSMZ cell viability assay (AID 1918978); also: nearly all actives have a fitted effect of over 35% in size; also: potency is read from the fitted curve at half-maximal effect
Outline: (§3)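 Viability after 48 h drug exposure was measured as ATP-dependent luminescence. Cells, 500 per well, sat at 37 °C under 5% CO2; DMSO wells set 100%, media-only wells 0%.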

[7] = Quantitative High-Throughput drug screen in 47 multiple myeloma cell lines against the NCATS MIPE library collection: KMS28PE_JCRB cell viability assay (AID 1918983); also: nearly all actives have a fitted effect of over 35% in size; also: potency is read from the fitted curve at half-maximal effect
Outline: as §3

[8] = Quantitative High-Throughput drug screen in 47 multiple myeloma cell lines against the NCATS MIPE library collection: KMS34_JCRB cell viability assay (AID 1918985); also: nearly all actives have a fitted effect of over 40% in size; also: potency is read from the fitted curve at half-maximal effect
Outline: as §3

[9] = Quantitative High-Throughput drug screen in 47 multiple myeloma cell lines against the NCATS MIPE library collection: KMS20_JCRB cell viability assay (AID 1918973); also: nearly all actives have a fitted effect of over 45% in size; also: potency is read from the fitted curve at half-maximal effect
Outline: as §2

[10] = Quantitative High-Throughput drug screen in 47 multiple myeloma cell lines against the NCATS MIPE library collection: KMS26_JCRB cell viability assay (AID 1918975); also: nearly all actives have a fitted effect of over 45% in size; also: potency is read from the fitted curve at half-maximal effect
Outline: as §1

[11] = Quantitative High-Throughput drug screen in 47 multiple myeloma cell lines against the NCATS MIPE library collection: MMM1_PLB cell viability assay (AID 1918976); also: nearly all actives have a fitted effect of over 35% in size; also: potency is read from the fitted curve at half-maximal effect
Outline: as §3

[12] = Quantitative High-Throughput drug screen in 47 multiple myeloma cell lines against the NCATS MIPE library collection: OCIMY1_PLB cell viability assay (AID 1918979); also: nearly all actives have a fitted effect of over 35% in size
Outline: as §3

[13] = Quantitative High-Throughput drug screen in 47 multiple myeloma cell lines against the NCATS MIPE library collection: MM1S_ATCC cell viability assay (AID 1918980); also: nearly all actives have a fitted effect of over 45% in size; also: potency is read from the fitted curve at half-maximal effect
Outline: as §3

[14] = Quantitative High-Throughput drug screen in 47 multiple myeloma cell lines against the NCATS MIPE library collection: MM1R_ATCC cell viability assay (AID 1918981); also: nearly all actives have a fitted effect of over 35% in size; also: potency is read from the fitted curve at half-maximal effect
Outline: as §3

[15] = Quantitative High-Throughput drug screen in 47 multiple myeloma cell lines against the NCATS MIPE library collection: LP1_DSMZ cell viability assay (AID 1918982); also: nearly all actives have a fitted effect of over 35% in size
Outline: as §3

[16] = Quantitative High-Throughput drug screen in 47 multiple myeloma cell lines against the NCATS MIPE library collection: L363_DSMZ cell viability assay (AID 1918984); also: nearly all actives have a fitted effect of over 40% in size
Outline: as §3

[17] = Quantitative High-Throughput drug screen in 47 multiple myeloma cell lines against the NCATS MIPE library collection: Karpas25_ECACC cell viability assay (AID 1918968; also: nearly all actives have a fitted effect of over 35% in size; also: potency is read from the fitted curve at half-maximal effect)
Outline: as §2

[18] = Quantitative High-Throughput drug screen in 47 multiple myeloma cell lines against the NCATS MIPE library collection: MOLP8_DSMZ cell viability assay (AID 1918977); also: nearly all actives have a fitted effect of over 45% in size; also: potency is read from the fitted curve at half-maximal effect
Outline: as §3

[19] = Quantitative High-Throughput drug screen in 47 multiple myeloma cell lines against the NCATS MIPE library collection: JJN3_DSMZ cell viability assay (AID 1918966; also: nearly all actives have a fitted effect of over 50% in size; also: potency is read from the fitted curve at half-maximal effect)
Outline: as §2

[20] = Quantitative High-Throughput drug screen in 47 multiple myeloma cell lines against the NCATS MIPE library collection: KMS21BM_JCRB cell viability assay (AID 1918974); conditions: ATP luminescence, 48 h; viability: at 45.8 µM (top of the series); also: potency is read from the fitted curve at half-maximal effect
Outline: as §2

| SMILES | Potency [1] | Potency [2] | Potency [3] | Potency [4] | Potency [5] | Potency [6] | Potency [7] | Potency [8] | Potency [9] | Potency [10] | Potency [11] | Potency [12] | Potency [13] | Potency [14] | Potency [15] | Potency [16] | Potency [17] | Potency [18] | Potency [19] | Potency [20] |
| --- | --- | --- | --- | --- | --- | --- | --- | --- | --- | --- | --- | --- | --- | --- | --- | --- | --- | --- | --- | --- |
| O=C(O)C(=O)Nc1cccc(C2=NN=N[N]2)c1 | inactive | inactive | inactive | inactive | inactive | inactive | inactive | inactive | – | – | – | – | – | – | – | – | – | – | – | – |
| C[C@H](CCC(=O)O)[C@H]1CCC2C3C[C@H](O)[C@@H]4C[C@H](O)CC[C@]4(C)C3CC[C@@]21C (some centres not stated) | inactive | inactive | – | – | inactive | inactive | inactive | inactive | inactive | inactive | 0.833 µM (active) | inactive | inactive | inactive | inactive | inactive | – | – | – | – |
| O=C(NC1CC1)c1cccc(-c2ccc3c(NC(=O)C4CC4)n[nH]c3c2)c1 | 5.26 µM (active) | 6.62 µM (active) | – | 8.33 µM (active) | inactive | 16.6 µM (active) | 10.5 µM (active) | 20.9 µM (active) | – | 2.64 µM (active) | – | – | 0.332 µM (active) | 1.48 µM (active) | – | inactive | – | – | – | – |
| CC(=O)OCC(=O)[C@@]12N=C(C)O[C@H]1C[C@H]1[C@@H]3CCC4=CC(=O)C=C[C@]4(C)[C@@H]3[C@@H](O)C[C@@]12C | 11.8 µM (active) | – | – | inactive | inactive | – | inactive | – | – | inactive | inactive | – | 5.9 µM (active) | inactive | – | – | 5.26 µM (active) | 16.6 µM (active) | – | – |
| CCOC(=O)C1=C(C)NC(=S)NC1c1cccc(O)c1 (configuration not stated) | 0.0264 µM (active) | – | 0.0469 µM (active) | 0.0662 µM (active) | 0.372 µM (active) | – | 0.0833 µM (active) | 0.0833 µM (active) | – | – | – | – | 0.0418 µM (active) | 0.0296 µM (active) | – | – | 0.0296 µM (active) | 0.0372 µM (active) | – | – |
| CC(=O)OCC(=O)[C@@]1(O)CC[C@H]2[C@@H]3CCC4=CC(=O)CC[C@]4(C)[C@@H]3C(=O)C[C@@]21C | – | inactive | inactive | inactive | inactive | inactive | inactive | inactive | inactive | inactive | – | inactive | – | inactive | inactive | inactive | inactive | – | inactive | – |
| C#C[C@]1(O)CC[C@@H]2[C@@H]3CCc4cc(O)ccc4[C@H]3CC[C@@]21C | 9.35 µM (active) | 18.7 µM (active) | – | 20.9 µM (active) | 16.6 µM (active) | 3.72 µM (active) | – | – | 14.8 µM (active) | 3.72 µM (active) | 14.8 µM (active) | – | 11.8 µM (active) | 20.9 µM (active) | – | – | – | – | – | – |
| CC(=O)N[C@@H]1[C@H](O[C@@H]2c3ccc(c(Cl)c3)Oc3cc4cc(c3O[C@H]3O[C@H](CO)[C@@H](O)[C@H](O)[C@H]3NC(=O)CCCCCCCC(C)C)Oc3ccc(cc3Cl)C[C@H]3NC(=O)[C@H](N)c5ccc(O)c(c5)Oc5cc(O)cc(c5)[C@H](NC3=O)C(=O)N[C@H]4C(=O)N[C@H]3C(=O)N[C@@H]2C(=O)N[C@@H](C(=O)O)c2cc(O)cc(O[C@H]4O[C@H](CO)[C@@H](O)[C@H](O)[C@H]4O)c2-c2cc3ccc2O)O[C@H](CO)[C@@H](O)[C@@H]1O | inactive | – | inactive | inactive | inactive | inactive | inactive | inactive | – | inactive | – | inactive | – | inactive | – | inactive | – | inactive | – | – |
| COc1cc(C)c(C=CC(C)=CC=CC(C)=CC(=O)O)c(C)c1C | 5.26 µM (active) | inactive | – | – | – | inactive | inactive | inactive | – | inactive | – | inactive | inactive | inactive | inactive | inactive | inactive | – | – | – |
| O=C(O)CCCCCC(=O)NN=C1CCCC1 | inactive | – | inactive | – | inactive | – | inactive | – | – | inactive | – | inactive | inactive | inactive | inactive | – | inactive | inactive | – | – |
| CCCCCCCCCCCCc1ccc(S(=O)(=O)Nc2nncs2)cc1 | inactive | inactive | inactive | inactive | – | inactive | inactive | inactive | – | inactive | – | inactive | – | 18.7 µM (active) | – | inactive | – | – | – | – |
| Cc1cc(C(=O)NOCCO)c(Nc2ccc(I)cc2F)n(C)c1=O | – | – | 0.0026 µM (active) | – | – | 0.0074 µM (active) | inactive | – | – | inactive | – | inactive | 2.96 µM (active) | inactive | inactive | inactive | – | – | 4.69 µM (active) | – |
| NC(=O)c1cccc(-c2cccc(OC(=O)NC3CCCCC3)c2)c1 | – | inactive | – | inactive | inactive | inactive | inactive | – | inactive | – | – | inactive | inactive | inactive | inactive | – | – | – | inactive | – |
| Cc1ccc(O)c(C(CCN(C(C)C)C(C)C)c2ccccc2)c1 (configuration not stated) | – | inactive | – | inactive | inactive | – | inactive | – | – | – | – | inactive | inactive | – | – | inactive | inactive | – | inactive | 9.35 µM (active) |
| O=C(C[C@@H]1CC=CCCC(=O)O[C@H](c2ccccc2)CNC1=O)NCc1ccc(Cl)cc1 | – | 4.69 µM (active) | – | inactive | – | – | inactive | inactive | – | inactive | – | inactive | 16.6 µM (active) | inactive | inactive | – | inactive | inactive | inactive | – |
